The nature of test [1]: antimalarial activity against Dd2 strain (AID 2302;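 active = growth inhibition above 50% at the single 2 µM test dose, taken to imply half-maximal potency below 2 µM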;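 note: 0% = DMSO untreated growth and 100% = chloroquine plus artemisinin killed control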). Particulars: P. falciparum Dd2 in RBCs, LDH growth readout, 72 h; at 2 µM; stronger effect = higher value.
Test [2] is described as follows: human hepatoma cell viability loss – ATP luminescence, cytotoxicity control for P. falciparum antimalarial project, primary screen (AID 2303;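 active = inhibition above 50%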;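 note: 0% = DMSO wells and 100% = digitonin-killed cells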). The settings on record: HepG2 viability, 24-48 h, at 10 µM, stronger effect = higher value.
Test [3] addresses L-lactate dehydrogenase (Plasmodium falciparum (isolate CDC / Honduras)) (UniProt Q27743). Put plainly: PfLDH activity inhibition – cell lysate, 3D7 strain, counter-screen for P. falciparum growth inhibition project (AID 2304).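 Note: 0% = vehicle and 100% = reference inhibitor.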 Particulars: P. falciparum 3D7 crude extract, LDH APAD/NBT absorbance; at 2 µM; stronger effect = higher value. For orientation: A counterscreen serves to expose hits that act by an unwanted route or on another target.

Test [4] in a line: inhibition of 3D7 malaria parasite growth – strain 3D7 (AID 2306).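 Note: 0% = DMSO wells and 100% = chloroquine plus artemisinin control wells.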 Particulars: P. falciparum 3D7 erythrocytic growth, LDH absorbance, 72 h; at 2 µM; stronger effect = higher value.
Test [5] has as its target Calcium-dependent protein kinase 1 (Plasmodium falciparum (isolate 3D7)) (UniProt P62344). Kind of test: PfCDPK1 kinase inhibitors, biochemical, TCAMS library (AID 1159585; cut-off not given, nearly all actives have IC50 up to about 0.98 µM;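 note: inhibitors leave more ATP so luminescence rises with inhibition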). The settings on record: recombinant PfCDPK1, Kinase-Glo ATP depletion luminescence. On the technique in general: In Kinase-Glo more light means more ATP remaining.
Test [6] has as its target Plasmodium falciparum protein kinase 6 (PK6, PF3D7_1337100) (UniProt Q8IDW1). Kind of test: PfPK6 kinase inhibitors, biochemical, TCAMS library (AID 1159586). The settings on record: recombinant PfPK6, Kinase-Glo ATP depletion luminescence.
Test [7] concerns the target Protein kinase 7 (PK7), Plasmodium falciparum 3D7 (PF3D7_0213400) (UniProt Q7YTF7). Kind of test: inhibition of Plasmodium PK7 catalytic activity – biochemical, TCAMS antimalarial set, Kinase-Glo luminescence (AID 1159587). Particulars: recombinant PfPK7, Kinase-Glo ATP depletion luminescence.
Test [8] deals with Calcium-dependent protein kinase 4 (Plasmodium falciparum (isolate 3D7)) (UniProt Q8IBS5). Kind of test: PfCDPK4 kinase inhibitors, biochemical, TCAMS library (AID 1159588; cut-off not given, nearly all actives have IC50 up to about 0.91 µM). The settings on record: recombinant PfCDPK4, Kinase-Glo ATP depletion luminescence.
Chain of Calcium-dependent protein kinase 4 (Plasmodium falciparum (isolate 3D7)) (Q8IBS5 whole entry, looked up): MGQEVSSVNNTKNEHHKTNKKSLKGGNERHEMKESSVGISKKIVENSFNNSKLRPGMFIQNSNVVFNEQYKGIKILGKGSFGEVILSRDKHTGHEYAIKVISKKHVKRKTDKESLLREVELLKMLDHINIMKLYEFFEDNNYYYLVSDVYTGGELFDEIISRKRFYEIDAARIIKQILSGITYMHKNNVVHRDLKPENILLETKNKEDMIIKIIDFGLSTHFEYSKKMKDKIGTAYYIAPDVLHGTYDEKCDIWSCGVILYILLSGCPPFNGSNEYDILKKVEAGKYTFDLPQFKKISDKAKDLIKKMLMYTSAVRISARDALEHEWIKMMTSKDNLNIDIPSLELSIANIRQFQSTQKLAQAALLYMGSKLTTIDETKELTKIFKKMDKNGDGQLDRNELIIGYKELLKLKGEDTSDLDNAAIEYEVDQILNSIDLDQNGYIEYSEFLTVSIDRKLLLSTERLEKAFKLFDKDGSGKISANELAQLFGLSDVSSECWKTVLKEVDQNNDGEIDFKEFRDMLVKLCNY

Values without a mark were called inactive. For some assays here: Entries with a potency or affinity are not part of this list. Calls of active or inactive are those of the source. Unless noted, the rule behind the calls is not given here.

Chain of Protein kinase 7 (PK7), Plasmodium falciparum 3D7 (PF3D7_0213400) (Q7YTF7 1-343): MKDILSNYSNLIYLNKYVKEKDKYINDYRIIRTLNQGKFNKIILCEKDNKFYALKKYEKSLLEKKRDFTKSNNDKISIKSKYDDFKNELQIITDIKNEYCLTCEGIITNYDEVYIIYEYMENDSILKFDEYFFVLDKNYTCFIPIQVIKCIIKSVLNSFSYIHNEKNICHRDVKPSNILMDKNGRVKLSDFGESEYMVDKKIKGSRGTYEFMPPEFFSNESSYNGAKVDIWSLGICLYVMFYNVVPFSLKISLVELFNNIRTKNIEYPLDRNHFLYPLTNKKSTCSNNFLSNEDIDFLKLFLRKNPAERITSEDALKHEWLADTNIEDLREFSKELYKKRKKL
Chain of Calcium-dependent protein kinase 1 (Plasmodium falciparum (isolate 3D7)) (P62344 whole entry, looked up): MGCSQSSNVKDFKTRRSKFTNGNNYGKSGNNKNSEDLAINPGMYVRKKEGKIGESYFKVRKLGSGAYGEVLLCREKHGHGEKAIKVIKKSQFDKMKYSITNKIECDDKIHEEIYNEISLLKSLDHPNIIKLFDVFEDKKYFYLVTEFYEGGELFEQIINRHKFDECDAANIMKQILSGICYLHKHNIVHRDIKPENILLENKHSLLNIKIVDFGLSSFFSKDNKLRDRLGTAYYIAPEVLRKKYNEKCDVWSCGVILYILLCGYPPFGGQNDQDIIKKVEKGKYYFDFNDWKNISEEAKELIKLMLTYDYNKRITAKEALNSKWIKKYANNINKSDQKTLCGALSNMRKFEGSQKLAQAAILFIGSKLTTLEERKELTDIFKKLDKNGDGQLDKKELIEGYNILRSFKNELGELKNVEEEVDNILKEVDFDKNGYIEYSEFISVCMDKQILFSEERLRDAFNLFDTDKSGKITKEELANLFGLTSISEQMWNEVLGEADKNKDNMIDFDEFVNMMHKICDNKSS
Chain of Plasmodium falciparum protein kinase 6 (PK6, PF3D7_1337100) (Q8IDW1 1-305): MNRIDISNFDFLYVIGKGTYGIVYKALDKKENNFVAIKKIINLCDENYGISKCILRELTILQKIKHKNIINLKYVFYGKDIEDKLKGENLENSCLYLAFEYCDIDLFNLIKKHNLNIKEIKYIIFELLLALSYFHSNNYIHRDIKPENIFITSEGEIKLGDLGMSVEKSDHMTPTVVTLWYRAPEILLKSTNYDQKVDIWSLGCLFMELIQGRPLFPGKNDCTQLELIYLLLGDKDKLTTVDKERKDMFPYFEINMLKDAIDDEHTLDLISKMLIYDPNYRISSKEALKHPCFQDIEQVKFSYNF
Chain of L-lactate dehydrogenase (Plasmodium falciparum (isolate CDC / Honduras)) (Q27743 whole entry, looked up): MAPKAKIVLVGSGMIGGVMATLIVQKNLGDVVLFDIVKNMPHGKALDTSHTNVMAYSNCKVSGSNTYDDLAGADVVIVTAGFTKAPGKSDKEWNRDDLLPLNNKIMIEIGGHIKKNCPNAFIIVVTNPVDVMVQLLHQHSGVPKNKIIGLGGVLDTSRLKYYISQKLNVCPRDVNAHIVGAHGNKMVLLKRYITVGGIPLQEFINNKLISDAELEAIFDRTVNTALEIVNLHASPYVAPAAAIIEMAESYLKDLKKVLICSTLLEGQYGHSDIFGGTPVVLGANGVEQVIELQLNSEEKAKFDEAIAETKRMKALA

A word on the inhibition: it is the change of the read-out against control, counted positive when it falls. In the case of `Cc1noc(C)c1-c1ccc2c(Nc3ccccc3C(C)(C)C)c(C(=O)NCc3ccc4c(c3)OCO4)cnc2c1`, the growth inhibition in test [1] was 88% (active); in test [4], 96% (active). For the same molecule, the figures for the inhibition in test [2] and in test [3] were 37% and -3%, respectively. Besides, the result in test [5], in test [6], in test [7] and in test [8] was inactive.
Take `O=C(Nc1ccc(S(=O)(=O)NCCCN2CCOCC2)cc1)c1cc(-c2ccccc2)n[nH]1`: the growth inhibition in test [1] was 29%; in test [4], 82% (active). Moreover, the inhibition is 16% in test [2] and 1% in test [3]. Also, the outcome in test [5], in test [6], in test [7] and in test [8] was inactive.
As to `Cc1cc(N[C@@H](Cc2ccccc2)C(=O)NC2CCCC2)nc(NCCc2ccc(F)cc2)n1`, the growth inhibition was 61% (active) in test [1] and 100% (active) in test [4]. Also, the inhibition in test [2] was 21%; in test [3] it was -2%. The result in test [5], in test [6], in test [7] and in test [8] was inactive.
For `COc1ccc(CCN(C)CCOc2ccc(NC(=O)COc3ccc4sc5ccccc5c(=O)c4c3)cc2)cc1OC`, the growth inhibition was 91% (active) in test [1] and 100% (active) in test [4]. Moreover, the inhibition is 99% (active) in test [2] and -1% in test [3]. Further, the outcome in test [5], in test [6], in test [7] and in test [8] was inactive.
